Reference: the OligoGym collection

What follows are sequences tested against PCTP (assay: pooled miR-30 sensor sort-seq; sequence = guide strand). Details: shRNA.

Sequence | sensor-assay potency score (higher = more potent)
AAGTCCAGTCTTCTTGTCCAGC | -1.17
TAGAACACACTTTTCTTCCCAG | 0.135
TTCTTGTTCATAGAGTTCTTTA | -0.702
TTGCACAATGGAATGATCGTGT | 0.345
TTCATTATAGAACACACTTTTC | -1.43
TACATTTCTAAATATTCTGGGA | -0.38
TTGAACTGTAGAAGAAGGCAGC | -0.297
TTATAGAACACACTTTTCTTCC | -0.218
TTTGCTAGCTGCCACAGCCATC | -1.46
TAACATACTGGTCCCATTGTTT | -0.841
TTCTTTAACATACTGGTCCCAT | -0.412
TAGAGTTCTTTAACATACTGGT | 0.218

The sequences below were run against PC in the same assay as above. Details: shRNA.

Sequence | sensor-assay potency score (higher = more potent)
TTCATCTGCTTTCTGCCGGTGC | -0.101
TTGTTGAGCACATTCTGCAGGA | 0.211
TTGAGGGAGTCAAACACACGGA | 0.00371
TACTGCAGTGAGTACTTGGTGC | -0.271
TCTCGCAGCAGGATGTCTCTGA | 0.144
TTGGTCACATGAACCTTGCGGA | 0.159
TAGTACTGCAGTGAGTACTTGG | -0.46
TTGATGTCTATCACCTTCCCAG | -0.547
TTCTCGTCGATGAACTGGGTGT | -0.428
TTCTTGACCTCCTTGAACTTGG | -0.463
TTGACCTCCTTGAACTTGGAGC | -0.629
TTGAAGACCACGTTGTCTGGGT | 0.437

The sequences below were run against PDE12 in the same assay as above. Details: shRNA.

Sequence | sensor-assay potency score (higher = more potent)
AAATGTAATCTAGACATCCATG | -1.09
TAACTTAAGTCTCTCACCCTTA | -0.0358
TAACTTCTTCATGACTAGGTAA | -0.476
TTCTTTGTGAAGTGGGTCGGAC | -0.551
TATCCTTTTAGAAGAGTCCTTT | 0.141
TTGAGGTAGAGGTAGACCCTAA | -0.795
TGAAATTGTAGTAAATCGCTAA | 0.612
TAGTACATAAGCATGATTCATT | -0.285
TTGAAGTTTACATATAAGCTTT | -0.258
TTGTAGTAAATCGCTAACTAAA | -1.21
TTCACCACAAGCACTTTTCAGC | -0.0283
TAAATCGCTAACTAAATTGAGG | -0.622

These sequences were tested against PDE1C in the same assay as above. Details: shRNA.

Sequence | sensor-assay potency score (higher = more potent)
TTTGAAGTCACCATTCTGTTGC | 0.443
TTGAGTAAAAATCTCACGTTGT | 0.531
TAAGATCTACCACTGAAGCTTC | -0.318
